In PubChem BioAssay (NCI):
This is part of a sample that, as a whole, favours compounds with a hit. Of some 79,000 tested, about 15% had one in any assay. Cut-off read from the data, not from the text of the source: active = growth inhibition above about 70%; inactive = the rest.

Assays:
[1] = NCI Yeast Anticancer Drug Screen. Data for the rad52 strain (AID 147);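 note: 0% = growth of vehicle-treated control cultures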; conditions: S. cerevisiae rad52 mutant growth inhibition, hits give high values
Outline: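 Screen used a yeast mutant impaired in DNA repair. After compound exposure, growth was measured. Values reflect inhibition compared with vehicle-treated cells.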

[2] = NCI Yeast Anticancer Drug Screen. Data for the wt1 strain (AID 149);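 note: 0% = growth of vehicle-treated wt1 cultures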; conditions: S. cerevisiae wt1 strain (SPY 50644) growth inhibition, hits give high values
Outline: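 Readout: yeast growth inhibition, normalised to vehicle controls, in the wt1 strain exposed to test compounds.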

[3] = NCI Yeast Anticancer Drug Screen. Data for the rad50EPP+ strain (AID 151);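 note: 0% = growth of vehicle-treated control cultures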; conditions: S. cerevisiae rad50 mutant strain, hits give high values
Outline: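 Exposing the rad50EPP+ strain to each compound, growth was compared with vehicle-only cultures to give inhibition.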

[4] = NCI Yeast Anticancer Drug Screen. Data for the mgt1 strain (AID 153); conditions: S. cerevisiae mgt1 mutant growth inhibition, hits give high values
Outline: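 Genetically defined yeast (mgt1) treated with compound; inhibition of growth expressed against vehicle-treated controls.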

[5] = NCI Yeast Anticancer Drug Screen. Data for the rad50 strain (AID 155);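 note: 0% = growth of vehicle-only cultures of the same strain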; conditions: S. cerevisiae rad50 strain growth inhibition, hits give high values
Outline: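 Compounds were tested on a yeast strain with an engineered DNA damage repair alteration; the reported value is growth inhibition normalised to vehicle treatment.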

[6] = NCI Yeast Anticancer Drug Screen. Data for the mec2-1 strain (AID 157); conditions: S. cerevisiae mec2-1 strain, hits give high values
Outline: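 Readout is yeast growth inhibition, normalised to vehicle-treated controls, in the mec2-1 strain exposed to compound.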

[7] = NCI Yeast Anticancer Drug Screen. Data for the rad14 strain (AID 159);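 note: 0% = growth of vehicle-treated control cultures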; conditions: S. cerevisiae rad14 strain growth inhibition, hits give high values
Outline: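 Compound-treated yeast with a defined DNA-repair lesion; growth inhibition normalised to vehicle-treated cultures.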

[8] = NCI Yeast Anticancer Drug Screen. Data for the sgs1 mgt1 strain (AID 161);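 note: 0% = growth of cultures given vehicle only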; conditions: S. cerevisiae sgs1 mgt1 strain, hits give high values
Outline: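 Yeast cells carrying a defined DNA-repair defect were exposed to test compounds. Growth inhibition was measured relative to vehicle-treated controls.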

[9] = NCI Yeast Anticancer Drug Screen. Data for the CLN2oe strain (AID 163);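 note: 0% = growth of vehicle-only control cultures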; conditions: S. cerevisiae CLN2oe strain, hits give high values
Outline: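 Values reflect how much compound exposure reduced yeast growth, referenced to vehicle-exposed cells. Assay organism is a strain with a defined genetic change affecting cell-cycle control.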

[10] = NCI Yeast Anticancer Drug Screen. Data for the cln2 rad14 strain (AID 165);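 note: 0% = growth equal to vehicle treated cultures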; conditions: S. cerevisiae cln2 rad14 strain, hits give high values
Outline: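 Relative to vehicle controls, growth inhibition of compound-treated cln2 rad14 yeast was recorded.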

[11] = NCI Yeast Anticancer Drug Screen. Data for the bub3 strain (AID 167); conditions: S. cerevisiae bub3 mutant strain, hits give high values
Outline: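 Growth of a checkpoint-deficient yeast mutant is measured after compound exposure. Values represent inhibition relative to vehicle.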

[12] = NCI Yeast Anticancer Drug Screen. Data for the wt2 strain (AID 169);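 note: 0% = growth of vehicle-treated yeast cultures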; conditions: S. cerevisiae wt2 strain growth inhibition, hits give high values
Outline: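 Values express reduction in yeast growth under compound treatment, referenced to vehicle-treated cells.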

[13] = NCI Yeast Anticancer Drug Screen. Data for the mlh1 strain (AID 171);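 note: 0% = growth of vehicle-treated control cultures of the same strain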; conditions: S. cerevisiae mlh1 strain growth inhibition, hits give high values
Outline: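 Steps: expose the defined-mutant yeast strain to compound; expose a parallel culture to vehicle; measure growth; express compound effect as inhibition relative to the vehicle culture.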

[14] = NCI Yeast Anticancer Drug Screen. Data for the sgs1 strain (AID 173);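 note: 0% = growth of vehicle-only control cultures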; conditions: S. cerevisiae sgs1 mutant, hits give high values
Outline: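 Treat defined-mutant yeast with compound; measure growth; calculate inhibition relative to vehicle-treated cells.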

[15] = NCI Yeast Anticancer Drug Screen. Data for the mlh1 rad18 strain (AID 175); conditions: S. cerevisiae mlh1 rad18 strain growth inhibition, hits give high values
Outline: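 Test agents were incubated with a yeast strain of defined genotype (DNA damage repair defect). Inhibition of growth was derived by comparison with vehicle-exposed cultures.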

[16] = at 5.0 µM (retest, dose inferred, filed as 0.5)
[17] = at 50.0 µM (retest, dose inferred, filed as 5.0)

Measured: growth inhibition

CCN(CC)Cc1cc(Nc2c3ccccc3nc3c2[nH]c2ccccc23)cc(CN(CC)CC)c1O
inactive: [1]; at 1.2 µM 32% | [1]; at 3.7 µM 21% | [1]; at 11.0 µM 12% | [1]; at 33.0 µM 7% | [1]; at 100.0 µM 18% | [2]; at 1.2 µM 1% | [2]; at 3.7 µM 2% | [2]; at 11.0 µM -1% | [2]; at 33.0 µM 0% | [2]; at 100.0 µM 3% | [3]; at 1.2 µM 3% | [3]; at 3.7 µM 1% | [3]; at 11.0 µM 3% | [3]; at 33.0 µM 2% | [3]; at 100.0 µM 13% | [4]; at 1.2 µM -3% | [4]; at 3.7 µM -3% | [4]; at 11.0 µM -3% | [4]; at 33.0 µM -16% | [4]; at 100.0 µM 1% | [5]; at 1.2 µM 25% | [5]; at 3.7 µM 7% | [5]; [16] -3% | [5]; at 11.0 µM -4% | [5]; at 33.0 µM 10% | [5]; [17] 10% | [5]; at 50.0 µM 17.8% | [5]; at 100.0 µM 23% | [6]; at 1.2 µM 2% | [6]; at 3.7 µM 1% | [6]; [16] -2% | [6]; at 11.0 µM -1% | [6]; at 33.0 µM 2% | [6]; [17] 15% | [6]; at 50.0 µM 21.3% | [6]; at 100.0 µM 5% | [7]; at 1.2 µM -1% | [7]; at 3.7 µM -3% | [7]; at 11.0 µM -1% | [7]; at 33.0 µM 2% | [7]; at 100.0 µM 8% | [8]; [16] -5% | [8]; [17] 1% | [8]; at 50.0 µM -10.1% | [9]; at 1.2 µM -5% | [9]; at 3.7 µM -3% | [9]; at 11.0 µM 1% | [9]; at 33.0 µM 3% | [9]; at 100.0 µM 7% | [10]; [16] 48% | [10]; [17] 61% | [10]; at 50.0 µM 66% | [11]; at 1.2 µM -2% | [11]; at 3.7 µM -4% | [11]; [16] 16% | [11]; at 11.0 µM -3% | [11]; at 33.0 µM -3% | [11]; [17] 38% | [11]; at 50.0 µM -10.2% | [11]; at 100.0 µM 0% | [12]; at 1.2 µM -1% | [12]; at 3.7 µM -2% | [12]; at 11.0 µM -4% | [12]; at 33.0 µM -2% | [12]; at 100.0 µM 1% | [13]; at 1.2 µM 1% | [13]; at 3.7 µM 2% | [13]; at 11.0 µM 1% | [13]; at 33.0 µM 1% | [13]; at 100.0 µM 7% | [14]; at 1.2 µM 6% | [14]; at 3.7 µM 3% | [14]; at 11.0 µM -2% | [14]; at 33.0 µM -2% | [14]; at 100.0 µM 0% | [15]; [16] 13% | [15]; [17] 16% | [15]; at 50.0 µM -11.6%
